Here are results for 15 compounds from PubChem BioAssay.

Assay [1] has as its system PRMT1 (protein arginine N-methyltransferase 1). Kind of assay: PRMT1 binders on small-molecule microarrays, primary screen, biochemical, small-molecule microarray, 635 nm fluorescence (AID 1088).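 Note: binding of Prmt1 protein to compounds spotted on small-molecule microarray slides.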 The conditions noted are these: small-molecule microarray binding, higher = more signal.
A short description of assay [2]: yeast growth modulation, basal conditions, primary screen, YJM789 clinical isolate, OD600, 24 h (AID 1089).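 Note: growth of clinical yeast isolate S. cerevisiae YJM 789 seeded 1000 cells per well; test concentration not given here.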 Particulars: S. cerevisiae YJM789 growth, higher = more signal, called active from +8 up or from −8 down.
Assay [3] can be described thus: fission yeast growth modulation, primary screen, strain 972, OD600, 24 h, no modulator (AID 1090).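 Note: basal condition with compound alone and no growth modifier present; test concentration not given here.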 The conditions noted are these: S. pombe 972 growth, higher = more signal, called active from +8 up or from −8 down.
Assay [4] can be described thus: S. cerevisiae growth modulation with rapamycin, primary screen, strain BY4716, OD600, 96 h (AID 1091). Note: test concentration not given here. Particulars: higher = more signal, called active from +8 up or from −8 down.
Assay [5] has as its target Torsin-1A-interacting protein 2 (Homo sapiens) (UniProt Q8NFQ8). The experiment in a line: LULL1 binders on small-molecule microarray, primary screen, cell lysate, human LULL1 lysate, 635/667 nm fluorescence (AID 1092).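 Note: probe is lysate of COS7 cells overexpressing human LULL1; score merges per-feature 667 nm fluorescence with signal-to-noise.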 Particulars: hLULL1 lysate binding, 635 nm fluorescence, higher = more signal.
A short description of assay [6]: E. coli growth modulation, two-sided OD650, primary screen, E. coli filamentation project, strain DRC41, 24 h (AID 1093).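 Note: MC1000 strain lacking acrAB efflux and sulA so SOS filamentation is blocked; test concentration not given here.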 Particulars: OD650, 24 h, higher = more signal, called active from +8 up or from −8 down.
The nature of assay [7]: small-molecule microarray binders of probe aLefty2, primary screen, biochemical, biotinylated probe, 635/667 nm fluorescence (AID 1094).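 Note: score merges spot fluorescence near 667 nm with spot signal-to-noise ratio.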 The conditions noted are these: higher = more signal.
Assay [8] has as its system Noggin (protein binding on small-molecule microarray). The experiment in a line: Noggin binders on small-molecule microarray, primary screen, biochemical, 635/667 nm fluorescence (AID 1095).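 Note: score merges 667 nm feature fluorescence with signal to noise over triplicate slides.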 Particulars: 635 nm fluorescence, higher = more signal.
For assay [9], the target named is Neurogenic locus notch homolog protein 3 (Homo sapiens) (UniProt Q9UM47). Kind of assay: NOTCH3 binders on small-molecule microarray, primary screen, biochemical, 635/667 nm fluorescence (AID 1096). The conditions noted are these: NOTCH3 binding, 635 nm fluorescence, higher = more signal.
A short description of assay [10]: small-molecule microarray binders of probe aEGFR, primary screen, biochemical, biotinylated probe, 635/667 nm fluorescence (AID 1097).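 Note: probe is a biotinylated anti-EGFR antibody binding compounds printed on slides; score combines fluorescence near 667 nm and signal to noise of each spot.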 The conditions noted are these: higher = more signal.

The source made the active and inactive calls.

Chain of Neurogenic locus notch homolog protein 3 (Homo sapiens) (Q9UM47 whole entry, looked up): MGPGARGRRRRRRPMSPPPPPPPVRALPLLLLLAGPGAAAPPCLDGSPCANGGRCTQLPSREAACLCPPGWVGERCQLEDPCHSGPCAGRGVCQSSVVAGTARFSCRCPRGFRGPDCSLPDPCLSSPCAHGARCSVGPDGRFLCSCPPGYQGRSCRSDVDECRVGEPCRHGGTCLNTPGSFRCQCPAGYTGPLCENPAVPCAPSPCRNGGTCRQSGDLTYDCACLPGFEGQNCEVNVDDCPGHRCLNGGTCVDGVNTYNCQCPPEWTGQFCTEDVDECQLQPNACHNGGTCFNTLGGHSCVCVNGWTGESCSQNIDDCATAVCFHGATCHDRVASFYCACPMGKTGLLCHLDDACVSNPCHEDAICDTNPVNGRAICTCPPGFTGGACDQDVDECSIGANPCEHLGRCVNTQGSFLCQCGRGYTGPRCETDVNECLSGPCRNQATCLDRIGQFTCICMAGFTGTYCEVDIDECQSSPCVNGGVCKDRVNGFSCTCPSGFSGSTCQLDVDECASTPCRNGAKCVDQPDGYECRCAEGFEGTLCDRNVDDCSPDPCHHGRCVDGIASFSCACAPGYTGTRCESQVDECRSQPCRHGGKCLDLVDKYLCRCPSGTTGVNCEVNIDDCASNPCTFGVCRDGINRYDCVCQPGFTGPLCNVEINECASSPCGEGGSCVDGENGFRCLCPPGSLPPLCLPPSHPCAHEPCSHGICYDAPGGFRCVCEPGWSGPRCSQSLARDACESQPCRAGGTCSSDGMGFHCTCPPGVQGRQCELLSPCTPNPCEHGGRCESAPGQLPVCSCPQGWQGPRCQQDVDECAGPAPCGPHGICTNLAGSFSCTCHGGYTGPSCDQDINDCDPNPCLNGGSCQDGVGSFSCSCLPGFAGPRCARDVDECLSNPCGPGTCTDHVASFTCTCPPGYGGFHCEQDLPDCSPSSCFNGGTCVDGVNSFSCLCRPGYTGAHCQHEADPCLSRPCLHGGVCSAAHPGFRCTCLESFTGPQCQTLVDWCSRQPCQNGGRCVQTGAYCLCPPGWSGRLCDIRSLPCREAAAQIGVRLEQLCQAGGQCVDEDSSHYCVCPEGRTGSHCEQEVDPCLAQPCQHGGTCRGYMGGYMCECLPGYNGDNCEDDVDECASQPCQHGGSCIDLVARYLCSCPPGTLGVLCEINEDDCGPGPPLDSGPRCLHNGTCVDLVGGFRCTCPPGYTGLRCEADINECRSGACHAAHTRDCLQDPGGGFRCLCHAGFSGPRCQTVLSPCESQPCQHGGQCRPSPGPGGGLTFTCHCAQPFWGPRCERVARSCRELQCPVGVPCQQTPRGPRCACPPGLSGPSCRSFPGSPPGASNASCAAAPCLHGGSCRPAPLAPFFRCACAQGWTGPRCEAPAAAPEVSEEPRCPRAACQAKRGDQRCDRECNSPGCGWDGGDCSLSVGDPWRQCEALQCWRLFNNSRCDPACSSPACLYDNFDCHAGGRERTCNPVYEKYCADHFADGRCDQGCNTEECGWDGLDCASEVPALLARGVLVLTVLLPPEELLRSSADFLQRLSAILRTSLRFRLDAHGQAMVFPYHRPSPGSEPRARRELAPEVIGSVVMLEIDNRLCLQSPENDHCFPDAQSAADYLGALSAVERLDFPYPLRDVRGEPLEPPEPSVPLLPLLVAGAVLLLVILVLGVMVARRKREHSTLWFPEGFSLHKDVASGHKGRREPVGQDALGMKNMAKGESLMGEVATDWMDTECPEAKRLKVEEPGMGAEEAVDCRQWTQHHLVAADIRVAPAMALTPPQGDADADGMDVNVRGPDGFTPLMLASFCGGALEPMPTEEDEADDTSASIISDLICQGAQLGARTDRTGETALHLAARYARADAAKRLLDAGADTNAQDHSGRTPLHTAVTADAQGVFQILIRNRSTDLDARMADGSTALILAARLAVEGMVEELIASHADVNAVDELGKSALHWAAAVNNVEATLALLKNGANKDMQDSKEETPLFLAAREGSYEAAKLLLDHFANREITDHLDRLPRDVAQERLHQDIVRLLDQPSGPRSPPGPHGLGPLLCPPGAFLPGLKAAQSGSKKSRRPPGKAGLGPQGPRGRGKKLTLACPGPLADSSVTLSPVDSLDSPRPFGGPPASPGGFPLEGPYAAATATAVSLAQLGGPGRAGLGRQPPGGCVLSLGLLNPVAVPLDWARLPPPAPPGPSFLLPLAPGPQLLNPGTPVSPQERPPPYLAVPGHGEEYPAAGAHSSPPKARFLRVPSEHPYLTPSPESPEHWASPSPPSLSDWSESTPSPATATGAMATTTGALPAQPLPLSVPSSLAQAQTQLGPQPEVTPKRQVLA
Chain of Torsin-1A-interacting protein 2 (Homo sapiens) (Q8NFQ8 whole entry, looked up): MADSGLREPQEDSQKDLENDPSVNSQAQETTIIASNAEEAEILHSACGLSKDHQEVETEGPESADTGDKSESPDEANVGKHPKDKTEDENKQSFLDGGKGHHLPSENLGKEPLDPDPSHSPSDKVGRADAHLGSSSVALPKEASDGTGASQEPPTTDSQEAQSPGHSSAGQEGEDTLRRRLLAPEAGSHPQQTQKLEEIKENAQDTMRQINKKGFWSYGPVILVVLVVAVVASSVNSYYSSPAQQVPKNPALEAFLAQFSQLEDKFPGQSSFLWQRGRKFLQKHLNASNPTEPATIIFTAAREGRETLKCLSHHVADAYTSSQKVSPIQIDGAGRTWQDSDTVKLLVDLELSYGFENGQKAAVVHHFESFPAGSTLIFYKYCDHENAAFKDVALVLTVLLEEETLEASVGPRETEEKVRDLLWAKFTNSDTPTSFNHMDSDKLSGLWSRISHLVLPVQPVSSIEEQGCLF

In the case of `CC(C)CCC[C@@H](C)[C@H]1CC[C@@]2(C)C3=C(CC[C@]12C)[C@@]1(C)CC[C@H](OC(=O)c2ccc(C(F)(F)F)nc2)C(C)(C)C1CC3` (stereo not given in full), the composite z-score in assay [1] is -0.431; in assay [5] it was 0.282; in [7] it was -0.233; in assay [8], 0.52; in assay [9], 0.483; in assay [10], -0.1. The z-score was -1.64 (inactive) in [2], -0.769 (inactive) in assay [3], -0.455 (inactive) in [4] and 3.05 (inactive) in assay [6].
On to `OCCCC1=CC(C2CC2)N(Cc2cccc(OC(F)(F)F)c2)CC1` (stereo not given), for which the composite z-score is 0.352 in assay [1]; 0.25 in [5]; -0.264 in assay [7]; -0.177 in assay [8]; -0.477 in assay [9]; -0.157 in assay [10]. The z-score in assay [2] is -2.88 (inactive); in assay [3], -2.33 (inactive); in [4], -1.72 (inactive); in assay [6], -0.454 (inactive).
`CC(C)(C)OC(=O)CC[C@@]1(C(=O)N2CCCCC2)N=C(c2ccc(OCCCO)cc2)O[C@@H]1c1ccccc1`: the composite z-score in assay [1] was 1.54; in assay [5] it was 3.52; in assay [7] it was 0.0215; in [8] it was 0.318; in [9], 1.12; in [10], -0.0053. Further, the z-score in [2] is -1.23 (inactive); in assay [3], -0.76 (inactive); in assay [4], -0.95 (inactive); in assay [6] it was -0.223 (inactive).
Regarding `COC(=O)C(CC#Cc1ccc2c(c1)[C@]1(C(=O)N2)[C@H](c2ccccc2OCCO)N2[C@H](c3ccccc3)[C@H](c3ccccc3)OC(=O)[C@H]2[C@@H]1C(=O)O)C(=O)OC`, the composite z-score in assay [1] is 1.57; in assay [5], 2.37; in [7], 0.264; in assay [8] it was 0.793; in [9] it was 0.691; in [10] it was -0.0032. Besides, the z-score in assay [2] was 2.46 (inactive); in assay [3] it was 0.521 (inactive); in [4] it was -0.188 (inactive); in assay [6], 0.871 (inactive).
For the compound `O=C1OCCC=C[C@H]2OC34C=CCN(c5ccc(Cl)cc5)C(=O)[C@H]3N(CCCO)C(=O)[C@@H]4C12` (stereo not given in full), the composite z-score in assay [1] was -0.827; in assay [5] it was -1.28; in assay [7], 0.0058; in assay [8], -0.469; in assay [9], -0.792; in [10] it was -0.116. Also, the z-score in assay [2] was -0.0304 (inactive); in assay [3], -1.36 (inactive); in assay [4], 0.0341 (inactive); in assay [6] it was 1.31 (inactive).
As to `COC(=O)C(CC#Cc1ccc2c(c1)[C@]1(C(=O)N2)[C@H](c2ccccc2OCCO)N2[C@H](c3ccccc3)[C@H](c3ccccc3)OC(=O)[C@H]2[C@@H]1C(N)=O)C(=O)OC`, the composite z-score in [1] stood at 1.27; in [5], 2.93; in [7] it was 1.11; in [8] it was 0.0814; in assay [9] it was 0.895; in assay [10] it was 0.656. For the same compound, the z-score in [2] is 1.31 (inactive); in assay [3], -0.117 (inactive); in assay [4], 3.7 (inactive); in assay [6], 1.13 (inactive).
Turning to `OB1C=CCC(CCc2ccccc2)O1` (stereo not given), the composite z-score in assay [1] is -1.12; in [5], -1.05; in [7], -0.192; in assay [8] it was -0.0988; in assay [9], -1.12; in assay [10], -0.211. Besides, the z-score in [2] was -1.95 (inactive); in [3], -2.06 (inactive); in [4], -0.762 (inactive); in [6], 1.96 (inactive).
For the compound `O=C1O[C@@H](c2ccccc2)[C@@H](c2ccccc2)N2[C@@H](c3ccc(OCCO)cc3)[C@]3(C(=O)Nc4ccc(C#CCCO)cc43)[C@@H](C(=O)NC[C@H](O)c3ccccc3)[C@H]12`, the composite z-score in assay [1] is 1.54; in assay [5] it was 2.71; in assay [7], 0.409; in [8], 1.25; in assay [9], 0.667; in assay [10], 0.258. In addition, the z-score is 2.55 (inactive) in assay [2], 1.19 (inactive) in assay [3], 4.63 (inactive) in assay [4] and 0.695 (inactive) in assay [6].
Regarding `COCCOC(=O)N1C(=O)[C@@]2(c3ccccc31)[C@H](C(N)=O)[C@H]1C(=O)O[C@H](c3ccccc3)[C@H](c3ccccc3)N1[C@@H]2c1ccc(O)cc1`, the composite z-score in assay [1] was 1.38; in [5], 3.1; in [7] it was -0.166; in [8], -0.32; in assay [9], 0.129; in assay [10], -0.171. Also, the z-score in assay [2] is -1.19 (inactive); in assay [3], -1.3 (inactive); in [4], 0.695 (inactive); in assay [6], 0.628 (inactive).
On to `C=CCN(Cc1ccccc1)C(=O)C(c1cccs1)N(C(=O)/C=C\C(=O)O)c1ccc(CCOCCO)cc1` (stereo not given), for which the composite z-score in assay [1] was -0.133; in assay [5], -0.288; in assay [7], -0.209; in assay [8], -1.51; in assay [9], -1.36; in [10], -0.32. The z-score in assay [2] is -1.22 (inactive); in assay [3] it was 0.246 (inactive); in [4], -0.391 (inactive); in assay [6] it was 1.01 (inactive).
Regarding `COCCOC(=O)N1C(=O)[C@@]2(c3ccccc31)[C@H](C(=O)N1CCCCCCC1)[C@H]1C(=O)O[C@H](c3ccccc3)[C@H](c3ccccc3)N1[C@@H]2c1ccc(OCCO)cc1`, the composite z-score stood at 1.54 in assay [1]; 4.99 in assay [5]; 1.98 in assay [7]; 2.22 in assay [8]; 1 in assay [9]; 1.38 in assay [10]. The z-score in [2] was 1.9 (inactive); in assay [3] it was 1.62 (inactive); in [4], 4.28 (inactive); in assay [6] it was -0.348 (inactive).
For the compound `COCCOC(=O)N1C(=O)[C@@]2(c3cc(C#CC4(O)CCCCCC4)ccc31)[C@H](C(=O)Nc1nc3ccccc3s1)[C@H]1C(=O)O[C@H](c3ccccc3)[C@H](c3ccccc3)N1[C@@H]2c1ccccc1OCCO`, the composite z-score was 1.55 in assay [1]; 2.89 in [5]; -0.0575 in [7]; 1.38 in [8]; 1.11 in assay [9]; 0.0857 in [10]. Moreover, the z-score in assay [2] was 0.976 (inactive); in [3], 0.249 (inactive); in [4], 2.12 (inactive); in assay [6], 1.26 (inactive).
Consider `COc1ccc(C(O)C2C=CC3C(=O)N(C)C(=O)C3N2NC(=O)OC(C)(C)C)c2ccccc12` (stereo not given), for which the composite z-score in [1] is 1.57; in assay [5] it was 3.12; in [7], 0.284; in assay [8], -0.149; in assay [9] it was 1.08; in [10], 0.0185. Further, the z-score is -0.842 (inactive) in assay [2], 1.64 (inactive) in assay [3], 0.577 (inactive) in assay [4] and -0.618 (inactive) in [6].
In the case of `O=c1cccc(-c2ccccc2Cl)o1`, the composite z-score in assay [1] was 0.023; in assay [5], 0.551; in assay [7], -0.127; in [8], 0.466; in [9], -0.691; in assay [10], -0.139. Moreover, the z-score in [2] was -0.871 (inactive); in [3], -0.463 (inactive); in assay [4], 2.12 (inactive); in [6], -0.252 (inactive).
For `[N-]=[N+]=NCc1ccccc1[C@@H]1OC(c2ccc(OCCCO)cc2)=N[C@]1(CCS(=O)(=O)c1ccccc1)C(N)=O`, the composite z-score in assay [1] stood at 1.56; in [5], 3.51; in assay [7], 0.308; in [8], 0.888; in [9], 1.08; in assay [10] it was 0.388. In addition, the z-score in assay [2] is 1.16 (inactive); in assay [3] it was -1.17 (inactive); in assay [4], -0.325 (inactive); in [6] it was 0.901 (inactive).
